Reference: publication PMC7862700, “An all-to-all approach to the identification of sequence-specific readers for epigenetic DNA modifications on cytosine”

Key:
Assay in all cases: DAPPL (digital affinity profiling via proximity ligation, sequencing); 10 mM Tris-HCl pH 7.5, 50 mM NaCl, 1 mM DTT, 4% glycerol, room temperature, 30 min; GST-TFs on glutathione beads, 16-mer random dsDNA library, 0.1% formaldehyde crosslink after washing; high values mean tight binding
FEV = target: T1, FEV (Homo sapiens, UniProt Q99581 1-238); conditions: protein: recombinant; tags: N-terminal GST; dsDNA, one strand shown
T1 sequence: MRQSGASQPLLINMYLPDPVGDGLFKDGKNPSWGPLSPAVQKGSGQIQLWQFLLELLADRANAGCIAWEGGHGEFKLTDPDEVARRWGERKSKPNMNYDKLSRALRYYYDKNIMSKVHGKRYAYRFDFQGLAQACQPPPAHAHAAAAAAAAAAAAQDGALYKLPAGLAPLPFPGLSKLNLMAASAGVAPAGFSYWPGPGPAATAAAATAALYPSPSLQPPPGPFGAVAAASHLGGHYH
In short: (§1)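 The binding signal reported is, for every hexamer, its read frequency for a factor over its read frequency for the tag-only sample. Reads came from pools of yeast-expressed, GST-fused human transcription factors on glutathione beads, barcoded with DNA and mixed with that sample, which were incubated with 200 nmole of a random double-stranded 16-mer DNA library in Tris/NaCl/DTT/glycerol buffer at room temperature for 30 min. After washing, the pools were crosslinked with 0.1% formaldehyde, proximity-ligated with BsaI/T4 ligase for 1 h at 37 °C, PCR-amplified and sequenced on an Illumina NextSeq500.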

ETV5 = ETV5 (Homo sapiens, UniProt P41161 1-510); conditions: protein: recombinant; tags: N-terminal GST; dsDNA, one strand shown
Chain of ETV5 (P41161 whole entry): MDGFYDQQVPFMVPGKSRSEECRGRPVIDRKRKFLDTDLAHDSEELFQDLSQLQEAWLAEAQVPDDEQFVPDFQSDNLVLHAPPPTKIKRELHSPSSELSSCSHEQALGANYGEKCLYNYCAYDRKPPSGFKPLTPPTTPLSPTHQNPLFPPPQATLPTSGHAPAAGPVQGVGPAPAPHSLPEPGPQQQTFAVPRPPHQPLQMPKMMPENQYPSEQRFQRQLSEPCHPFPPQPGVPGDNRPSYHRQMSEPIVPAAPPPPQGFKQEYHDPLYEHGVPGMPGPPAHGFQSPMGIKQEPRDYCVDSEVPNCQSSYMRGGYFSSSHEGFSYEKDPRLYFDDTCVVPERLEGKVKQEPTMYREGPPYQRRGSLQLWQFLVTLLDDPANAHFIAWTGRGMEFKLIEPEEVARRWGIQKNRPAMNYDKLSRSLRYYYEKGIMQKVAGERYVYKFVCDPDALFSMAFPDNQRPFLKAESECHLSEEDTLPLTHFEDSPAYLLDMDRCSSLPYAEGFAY
In short: as §1

HSF1 = HSF1 (Homo sapiens, UniProt Q00613 1-529); conditions: protein: recombinant; tags: N-terminal GST; chain copies: 3; dsDNA, one strand shown
Chain of HSF1 (Q00613 whole entry): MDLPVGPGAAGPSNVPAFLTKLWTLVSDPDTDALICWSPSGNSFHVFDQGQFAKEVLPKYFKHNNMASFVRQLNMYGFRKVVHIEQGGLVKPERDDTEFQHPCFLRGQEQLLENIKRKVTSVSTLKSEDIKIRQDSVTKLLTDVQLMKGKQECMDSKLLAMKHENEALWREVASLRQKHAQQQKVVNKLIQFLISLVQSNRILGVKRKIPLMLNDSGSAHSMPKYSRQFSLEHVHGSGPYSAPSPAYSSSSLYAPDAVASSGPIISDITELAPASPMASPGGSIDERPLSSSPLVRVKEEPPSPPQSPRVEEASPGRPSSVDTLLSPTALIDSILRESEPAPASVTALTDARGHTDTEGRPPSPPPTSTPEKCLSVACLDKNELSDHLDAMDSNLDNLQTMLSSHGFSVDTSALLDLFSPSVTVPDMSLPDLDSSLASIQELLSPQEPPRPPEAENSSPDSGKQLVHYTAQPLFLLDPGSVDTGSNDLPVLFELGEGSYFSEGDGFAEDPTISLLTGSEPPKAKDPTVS
In short: as §1

SPIC = target: T2, SPIC (Homo sapiens, UniProt Q8N5J4 1-248); conditions: protein: recombinant; tags: N-terminal GST; dsDNA, one strand shown
T2 sequence: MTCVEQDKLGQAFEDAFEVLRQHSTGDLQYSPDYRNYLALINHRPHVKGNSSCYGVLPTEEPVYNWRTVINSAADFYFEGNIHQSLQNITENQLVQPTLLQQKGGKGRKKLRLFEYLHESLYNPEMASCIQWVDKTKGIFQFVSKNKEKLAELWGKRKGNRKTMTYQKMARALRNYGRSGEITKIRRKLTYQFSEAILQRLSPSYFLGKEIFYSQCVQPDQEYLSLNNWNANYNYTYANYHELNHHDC
In short: as §1

ELF4 = ELF4 (Homo sapiens, UniProt Q99607 1-663); conditions: protein: recombinant; tags: N-terminal GST; dsDNA, one strand shown
Chain of ELF4 (Q99607 whole entry): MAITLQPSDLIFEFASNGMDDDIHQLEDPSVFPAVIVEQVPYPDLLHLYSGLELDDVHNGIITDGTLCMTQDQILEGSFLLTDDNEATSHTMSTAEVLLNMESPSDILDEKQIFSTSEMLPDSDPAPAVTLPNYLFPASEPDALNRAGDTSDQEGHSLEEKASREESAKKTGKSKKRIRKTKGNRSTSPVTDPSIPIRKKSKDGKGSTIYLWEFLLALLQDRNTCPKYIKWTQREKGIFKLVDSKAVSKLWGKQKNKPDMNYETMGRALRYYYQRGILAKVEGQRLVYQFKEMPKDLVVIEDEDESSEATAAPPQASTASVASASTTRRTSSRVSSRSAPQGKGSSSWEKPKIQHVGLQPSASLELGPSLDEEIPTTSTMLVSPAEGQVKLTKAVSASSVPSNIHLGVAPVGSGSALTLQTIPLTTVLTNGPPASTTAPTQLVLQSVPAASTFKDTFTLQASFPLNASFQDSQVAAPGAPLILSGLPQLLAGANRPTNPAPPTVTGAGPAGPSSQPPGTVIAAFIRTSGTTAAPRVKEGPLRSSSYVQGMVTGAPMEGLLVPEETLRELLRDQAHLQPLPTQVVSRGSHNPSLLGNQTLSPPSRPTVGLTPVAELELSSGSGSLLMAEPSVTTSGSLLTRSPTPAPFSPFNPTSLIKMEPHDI
In short: as §1

ELK4 = target: T3, ELK4 (Homo sapiens, UniProt P28324-2 1-405); conditions: protein: recombinant; tags: N-terminal GST; dsDNA, one strand shown
T3 sequence: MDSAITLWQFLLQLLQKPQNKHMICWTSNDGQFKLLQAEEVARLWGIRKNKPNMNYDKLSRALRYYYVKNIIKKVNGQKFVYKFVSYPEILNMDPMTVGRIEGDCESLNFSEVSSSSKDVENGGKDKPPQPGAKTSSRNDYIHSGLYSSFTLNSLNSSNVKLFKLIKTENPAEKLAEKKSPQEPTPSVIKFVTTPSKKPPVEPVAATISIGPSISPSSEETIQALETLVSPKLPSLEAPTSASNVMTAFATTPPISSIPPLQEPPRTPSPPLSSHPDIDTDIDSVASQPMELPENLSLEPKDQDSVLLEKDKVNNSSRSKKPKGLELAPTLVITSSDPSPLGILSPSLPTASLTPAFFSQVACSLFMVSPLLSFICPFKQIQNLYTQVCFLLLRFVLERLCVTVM
In short: as §1

ETV2 = target: T4, ETV2 (Homo sapiens, UniProt O00321 1-342); conditions: protein: recombinant; tags: N-terminal GST; dsDNA, one strand shown
T4 sequence: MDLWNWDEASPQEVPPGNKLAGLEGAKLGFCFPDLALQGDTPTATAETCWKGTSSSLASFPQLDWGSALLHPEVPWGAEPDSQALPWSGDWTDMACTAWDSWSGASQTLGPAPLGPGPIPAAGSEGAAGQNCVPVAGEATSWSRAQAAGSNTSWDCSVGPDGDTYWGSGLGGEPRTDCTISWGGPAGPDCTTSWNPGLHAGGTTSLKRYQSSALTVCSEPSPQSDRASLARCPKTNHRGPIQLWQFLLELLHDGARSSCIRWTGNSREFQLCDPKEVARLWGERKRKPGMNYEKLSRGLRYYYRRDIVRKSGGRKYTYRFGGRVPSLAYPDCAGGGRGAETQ
In short: as §1

ELF3 = target: T5, ELF3 (Homo sapiens, UniProt P78545 1-371); conditions: protein: recombinant; tags: N-terminal GST; dsDNA, one strand shown
T5 sequence: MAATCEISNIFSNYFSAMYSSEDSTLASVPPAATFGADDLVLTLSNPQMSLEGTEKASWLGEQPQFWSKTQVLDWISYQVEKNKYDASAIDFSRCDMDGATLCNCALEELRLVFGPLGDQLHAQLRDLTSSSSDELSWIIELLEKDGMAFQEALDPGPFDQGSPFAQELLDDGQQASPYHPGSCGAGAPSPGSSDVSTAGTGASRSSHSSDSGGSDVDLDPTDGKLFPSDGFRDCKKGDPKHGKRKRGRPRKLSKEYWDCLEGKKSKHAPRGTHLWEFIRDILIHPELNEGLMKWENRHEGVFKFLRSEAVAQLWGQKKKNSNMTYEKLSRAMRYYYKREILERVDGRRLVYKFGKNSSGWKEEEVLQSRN
In short: as §1

ETV1 = ETV1 (Homo sapiens, UniProt P50549 1-477); conditions: protein: recombinant; tags: N-terminal GST; dsDNA, one strand shown
Chain of ETV1 (P50549 whole entry): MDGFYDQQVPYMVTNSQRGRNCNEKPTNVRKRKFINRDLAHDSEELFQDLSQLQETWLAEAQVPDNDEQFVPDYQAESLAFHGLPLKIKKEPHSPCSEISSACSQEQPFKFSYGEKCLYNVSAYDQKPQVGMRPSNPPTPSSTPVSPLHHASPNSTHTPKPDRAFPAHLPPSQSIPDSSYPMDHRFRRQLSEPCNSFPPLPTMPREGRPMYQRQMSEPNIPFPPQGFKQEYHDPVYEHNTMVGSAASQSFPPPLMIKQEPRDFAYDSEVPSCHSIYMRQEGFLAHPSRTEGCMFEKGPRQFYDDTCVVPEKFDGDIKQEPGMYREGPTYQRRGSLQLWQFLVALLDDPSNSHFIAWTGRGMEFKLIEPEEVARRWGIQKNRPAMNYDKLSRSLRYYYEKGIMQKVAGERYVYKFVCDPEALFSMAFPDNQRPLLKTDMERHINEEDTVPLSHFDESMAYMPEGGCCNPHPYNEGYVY
In short: as §1

ERF = target: T6, ERF (Homo sapiens, UniProt P50548 1-548); conditions: protein: recombinant; tags: N-terminal GST; dsDNA, one strand shown
T6 sequence: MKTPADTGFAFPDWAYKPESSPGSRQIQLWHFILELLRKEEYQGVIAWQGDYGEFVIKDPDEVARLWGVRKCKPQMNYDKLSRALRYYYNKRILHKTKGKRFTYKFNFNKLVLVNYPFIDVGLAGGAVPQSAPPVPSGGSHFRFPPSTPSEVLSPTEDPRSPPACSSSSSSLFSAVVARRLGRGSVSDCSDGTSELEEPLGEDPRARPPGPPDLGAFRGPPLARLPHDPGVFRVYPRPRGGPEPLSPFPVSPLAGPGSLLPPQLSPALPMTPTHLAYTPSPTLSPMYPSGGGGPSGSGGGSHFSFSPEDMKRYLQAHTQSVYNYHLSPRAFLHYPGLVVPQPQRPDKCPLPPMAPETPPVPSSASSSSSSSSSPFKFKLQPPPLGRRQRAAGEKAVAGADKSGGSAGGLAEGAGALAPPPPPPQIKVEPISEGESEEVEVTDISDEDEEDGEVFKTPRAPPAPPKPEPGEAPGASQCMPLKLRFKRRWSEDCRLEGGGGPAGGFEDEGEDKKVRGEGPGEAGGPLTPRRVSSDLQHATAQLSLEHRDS
In short: as §1

ETV3L = target: T7, ETV3L (Homo sapiens, UniProt Q6ZN32 1-361); conditions: protein: recombinant; tags: N-terminal GST; dsDNA, one strand shown
T7 sequence: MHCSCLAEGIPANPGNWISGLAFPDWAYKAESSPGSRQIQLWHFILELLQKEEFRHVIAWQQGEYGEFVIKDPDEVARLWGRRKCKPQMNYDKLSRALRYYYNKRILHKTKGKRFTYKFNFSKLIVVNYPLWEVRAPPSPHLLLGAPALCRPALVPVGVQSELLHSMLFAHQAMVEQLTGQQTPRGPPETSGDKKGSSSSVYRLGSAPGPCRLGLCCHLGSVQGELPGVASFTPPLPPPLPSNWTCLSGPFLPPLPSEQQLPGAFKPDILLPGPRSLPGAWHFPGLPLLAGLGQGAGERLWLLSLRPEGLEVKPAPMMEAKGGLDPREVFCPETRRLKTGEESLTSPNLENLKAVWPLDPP
In short: as §1

ETS2 = target: T8, ETS2 (Homo sapiens, UniProt P15036 1-469); conditions: protein: recombinant; tags: N-terminal GST; dsDNA, one strand shown
T8 sequence: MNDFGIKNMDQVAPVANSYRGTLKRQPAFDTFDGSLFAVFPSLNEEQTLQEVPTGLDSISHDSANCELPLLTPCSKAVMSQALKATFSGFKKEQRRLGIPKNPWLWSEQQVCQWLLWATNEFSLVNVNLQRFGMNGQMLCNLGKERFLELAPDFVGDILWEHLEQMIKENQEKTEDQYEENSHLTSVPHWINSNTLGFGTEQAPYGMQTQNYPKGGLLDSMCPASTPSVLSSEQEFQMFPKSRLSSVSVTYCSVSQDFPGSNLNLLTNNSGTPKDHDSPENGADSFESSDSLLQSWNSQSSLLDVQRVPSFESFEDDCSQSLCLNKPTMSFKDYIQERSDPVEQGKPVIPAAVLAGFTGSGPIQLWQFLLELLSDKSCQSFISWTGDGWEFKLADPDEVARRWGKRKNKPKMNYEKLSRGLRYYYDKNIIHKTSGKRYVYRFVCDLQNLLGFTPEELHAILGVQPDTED
In short: as §1

SPDEF = target: T9, SPDEF (Homo sapiens, UniProt O95238 1-335); conditions: protein: recombinant; tags: N-terminal GST; dsDNA, one strand shown
T9 sequence: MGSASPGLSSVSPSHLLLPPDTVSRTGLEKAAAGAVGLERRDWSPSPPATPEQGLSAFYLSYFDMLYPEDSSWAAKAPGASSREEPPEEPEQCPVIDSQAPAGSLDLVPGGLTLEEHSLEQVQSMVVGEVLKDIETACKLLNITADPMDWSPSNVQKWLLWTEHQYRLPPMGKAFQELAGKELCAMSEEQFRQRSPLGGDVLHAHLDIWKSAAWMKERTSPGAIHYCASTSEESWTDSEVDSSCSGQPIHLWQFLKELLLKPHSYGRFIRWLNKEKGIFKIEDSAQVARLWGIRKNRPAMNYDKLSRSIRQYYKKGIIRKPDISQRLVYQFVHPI
In short: as §1

ETV7 = target: T10, ETV7 (Homo sapiens, UniProt Q9Y603 1-341); conditions: protein: recombinant; tags: N-terminal GST; dsDNA, one strand shown
T10 sequence: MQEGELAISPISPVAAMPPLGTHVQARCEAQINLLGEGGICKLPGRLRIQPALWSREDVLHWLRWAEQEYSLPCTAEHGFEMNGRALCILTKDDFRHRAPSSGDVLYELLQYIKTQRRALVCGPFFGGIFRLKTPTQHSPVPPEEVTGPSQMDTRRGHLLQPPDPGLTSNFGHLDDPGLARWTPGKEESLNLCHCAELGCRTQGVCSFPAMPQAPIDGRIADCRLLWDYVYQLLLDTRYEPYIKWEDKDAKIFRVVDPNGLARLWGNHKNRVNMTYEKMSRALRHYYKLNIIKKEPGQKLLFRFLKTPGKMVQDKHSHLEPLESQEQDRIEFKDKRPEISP
In short: as §1

ELF5 = target: T11, ELF5 (Homo sapiens, UniProt Q9UKW6-2 1-255); conditions: protein: recombinant; tags: N-terminal GST; dsDNA, one strand shown
T11 sequence: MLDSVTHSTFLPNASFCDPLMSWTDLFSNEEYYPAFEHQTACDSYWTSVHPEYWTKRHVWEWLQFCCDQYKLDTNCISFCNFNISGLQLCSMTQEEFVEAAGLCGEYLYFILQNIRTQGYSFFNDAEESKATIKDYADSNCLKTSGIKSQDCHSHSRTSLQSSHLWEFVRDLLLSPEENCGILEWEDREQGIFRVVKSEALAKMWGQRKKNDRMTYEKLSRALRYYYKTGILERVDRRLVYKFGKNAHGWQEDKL
In short: as §1

ETV3 = target: T12, ETV3 (Homo sapiens, UniProt P41162-2 1-143); conditions: protein: recombinant; tags: N-terminal GST; dsDNA, one strand shown
T12 sequence: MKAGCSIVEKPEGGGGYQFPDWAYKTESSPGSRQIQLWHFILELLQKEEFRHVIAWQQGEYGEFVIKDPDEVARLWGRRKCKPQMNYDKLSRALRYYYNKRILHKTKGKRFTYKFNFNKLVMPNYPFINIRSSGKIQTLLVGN
In short: as §1

ETV6 = ETV6 (Homo sapiens, UniProt P41212 1-452); conditions: protein: recombinant; tags: N-terminal GST; dsDNA, one strand shown
Chain of ETV6 (P41212 whole entry): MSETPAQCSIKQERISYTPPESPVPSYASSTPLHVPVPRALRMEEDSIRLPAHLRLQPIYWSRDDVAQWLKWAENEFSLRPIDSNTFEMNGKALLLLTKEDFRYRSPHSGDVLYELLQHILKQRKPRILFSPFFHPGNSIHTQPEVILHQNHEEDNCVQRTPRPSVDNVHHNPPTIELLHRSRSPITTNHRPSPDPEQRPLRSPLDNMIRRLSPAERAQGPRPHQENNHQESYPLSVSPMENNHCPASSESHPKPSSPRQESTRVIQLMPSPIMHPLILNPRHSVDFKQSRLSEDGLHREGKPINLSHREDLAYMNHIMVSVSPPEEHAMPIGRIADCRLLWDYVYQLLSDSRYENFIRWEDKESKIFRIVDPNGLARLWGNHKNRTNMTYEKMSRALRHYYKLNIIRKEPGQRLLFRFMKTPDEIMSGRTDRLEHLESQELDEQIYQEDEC
In short: as §1

Sequence	binding signal (FEV)	binding signal (ETV5)	binding signal (HSF1)	binding signal (SPIC)	binding signal (ELF4)	binding signal (ELK4)	binding signal (ETV2)	binding signal (ELF3)	binding signal (ETV1)	binding signal (ERF)	binding signal (ETV3L)	binding signal (ETS2)	binding signal (SPDEF)	binding signal (ETV7)	binding signal (ELF5)	binding signal (ETV3)	binding signal (ETV6)
CTTGAC	1.18 fold enrichment (6-mer frequency, TF over GST control)	1.14 fold enrichment (6-mer frequency, TF over GST control)	1.02 fold enrichment (6-mer frequency, TF over GST control)	1.14 fold enrichment (6-mer frequency, TF over GST control)	1.27 fold enrichment (6-mer frequency, TF over GST control)	1.37 fold enrichment (6-mer frequency, TF over GST control)	1.33 fold enrichment (6-mer frequency, TF over GST control)	1.33 fold enrichment (6-mer frequency, TF over GST control)	1.33 fold enrichment (6-mer frequency, TF over GST control)	1.16 fold enrichment (6-mer frequency, TF over GST control)	1.17 fold enrichment (6-mer frequency, TF over GST control)	1.12 fold enrichment (6-mer frequency, TF over GST control)	1.13 fold enrichment (6-mer frequency, TF over GST control)	1.2 fold enrichment (6-mer frequency, TF over GST control)	1.21 fold enrichment (6-mer frequency, TF over GST control)	1.22 fold enrichment (6-mer frequency, TF over GST control)	1.23 fold enrichment (6-mer frequency, TF over GST control)
GTCTTC	1.34 fold enrichment (6-mer frequency, TF over GST control)	1.31 fold enrichment (6-mer frequency, TF over GST control)	1.17 fold enrichment (6-mer frequency, TF over GST control)	1.18 fold enrichment (6-mer frequency, TF over GST control)	1.23 fold enrichment (6-mer frequency, TF over GST control)	1.14 fold enrichment (6-mer frequency, TF over GST control)	1.22 fold enrichment (6-mer frequency, TF over GST control)	1.46 fold enrichment (6-mer frequency, TF over GST control)	1.29 fold enrichment (6-mer frequency, TF over GST control)	1.29 fold enrichment (6-mer frequency, TF over GST control)	1.23 fold enrichment (6-mer frequency, TF over GST control)	1.4 fold enrichment (6-mer frequency, TF over GST control)	1.27 fold enrichment (6-mer frequency, TF over GST control)	1.14 fold enrichment (6-mer frequency, TF over GST control)	1.72 fold enrichment (6-mer frequency, TF over GST control)	1.4 fold enrichment (6-mer frequency, TF over GST control)	1.32 fold enrichment (6-mer frequency, TF over GST control)
